Assay results reported in PubChem BioAssay AID1117319 (Southern Research Institute, 2015).
About 1,500 (0.58%) of roughly 260,000 compounds were called active. Another 5% or so got no clear call; they are omitted.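 The calls were made as follows: active = inhibition above a set limit at one or more doses, reproduced on every date tested; inconclusive = results disagree between test dates, or hit never tested in dose response; inactive = the rest.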 These entries were drawn from the full list. Measured potencies and affinities stand elsewhere.

Each compound was assayed against Virion infectivity factor (Human immunodeficiency virus type 1 group M subtype B (isolate BH10)) + Virion infectivity factor (Human immunodeficiency virus type 1 group M subtype B (isolate BRU/LAI)) + Virion infectivity factor (Human immunodeficiency virus type 1 group M subtype B (isolate PCV12)) + Virion infectivity factor (Human immunodeficiency virus type 1 group M subtype B (isolate HXB2)) + DNA dC->dU-editing enzyme APOBEC-3G (Homo sapiens) (UniProt P69720+P69721+P69722+P69723+Q9HC16) (assay: inhibitors of Vif binding to APOBEC3G peptide, primary screen, biochemical, TR-FRET, GST-Vif 1-94, biotin-A3G peptide, dose response retest (AID 1117319;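 also: Vif residues 1-94 fused to GST binding biotinylated APOBEC3G peptide 110-148; 0% = full assay without inhibitor and 100% = GST in place of GST-Vif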)). Conditions: stronger effect = higher value.

inhibition, inactive:
CCOc1ccc(CCNC(=O)COC(=O)Cc2c[nH]c3ccccc23)cc1OCC 2.44%
CCOCCCNCc1cccc(OC)c1 -0.48%
CN1CCN(S(=O)(=O)c2ccc(Oc3ccc(Br)cc3F)nc2)CC1 -0.65%
COc1cccc(CC(=O)OCC(=O)c2cc(OC)ccc2OC)c1 18.9%
Cc1cc(C)cc(N2CN=c3s/c(=C\c4ccco4)c(=O)n3C2)c1 3.97%
O=C1C(Cl)=C(Nc2ccccc2)C(=O)c2ccccc21 -1.3%
CN(C)c1ccc(NC2=C(Cl)C(=O)c3ccccc3C2=O)cc1 20.1%
O=C1C(Cl)=C(NC(=O)c2ccccc2)C(=O)C(Cl)=C1NC(=O)c1ccccc1 20.2%
CC(=O)Nc1ccc(NC2=C(Cl)C(=O)c3ccccc3C2=O)cc1 11.5%
O=C(Nc1ccc2cn[nH]c2c1)c1c(Cl)cccc1Cl 2.79%
CCNC1=C(Cl)C(=O)c2ccccc2C1=O 2.59%
CCC(=O)Nc1c(C)cc(C)cc1Cl 1.1%
CCCC(=O)Nc1ccccc1NC(=O)CCC 16.5%
CC(c1ccccc1)C1NC(C(=O)O)CS1 (stereo unspecified) -0.34%
Cc1ccc(CN2CCSc3ccc(C(=O)NCc4cccnc4)cc32)cc1 -7.4%
COc1ccc(C(=O)/C=C2/C(=O)Nc3ccccc32)cc1 11.7%
Cc1[nH]n(-c2ccccc2)c(=O)c1/C=C1\C=NN=C1c1ccccc1 -6.22%
COC(=O)c1c(NC(=O)c2nc3nc(C)cc(C(F)F)n3n2)sc2c1CCC2 -2.56%
CCN(CC)C(=O)c1sc(NC(=O)C(Sc2ccccc2)c2ccccc2)c(C(=O)OC(C)C)c1C (stereo unspecified) -1.62%
C(/C=C/c1ccco1)=N/N1CCN(c2ccccc2)CC1 18.8%
C(=C\c1ccccc1)/C=N/n1cnnc1 17.7%
S=c1[nH]nc(-c2cccnc2)n1/N=C/C=C/c1ccccc1 32.9%
CC(/C=N/n1c(-c2ccccc2)n[nH]c1=S)=C\c1ccco1 29%
S=c1[nH]nc(-c2cccnc2)n1/N=C/c1ccco1 3.51%
Cc1cc(-c2n[nH]c(=S)n2/N=C/c2ccc(C)o2)n[nH]1 27.9%
CC(/C=N/n1c(-c2ccc(Cl)cc2)n[nH]c1=S)=C\c1ccco1 27.8%
Cc1cccc(-c2n[nH]c(=S)n2/N=C/c2ccco2)c1 -4.06%
O=C(COC(=O)Cn1cnc2ccccc21)Nc1ccc(F)c(F)c1 -4.98%
C=CCSc1nnc(CNC(=O)c2ccccc2C)n1C(C)C 4.54%
CC(NC(=O)C(=S)N1CCN(C)CC1)c1ccccc1 (stereo unspecified) 0.7%
C=CCN1/C(=C2/SC(=S)N(C)C2=O)Sc2ccccc21 11.3%
CCc1noc(C)c1C(=O)OC(C)C(=O)Nc1ccccc1OC (stereo unspecified) 3.88%
Cn1nc(-c2ccccc2F)c2cc(C(=O)Nc3ccc4c(c3)OCCO4)sc21 -1.77%
COc1cccc(-c2nn(C)c3sc(C(=O)NCc4ccc5c(c4)OCO5)cc23)c1 -2.11%
Cc1nn(CC(=O)NC2CCS(=O)(=O)C2)c(C)c1[N+](=O)[O-] (stereo unspecified) -7.13%
Cc1cc(S(=O)(=O)N2CCOCC2)ccc1OCC(=O)N1CCCCC1 25.7%
CCc1cccc(NC(=O)CCNS(=O)(=O)c2cccc3nonc23)c1 9.44%
Cc1ccc(NC(=O)CCNS(=O)(=O)c2cccc3nonc23)cc1 2.21%
CC(C)Cn1c2c(c(=O)[nH]c1=O)C(NS(=O)(=O)c1ccc(Cl)cc1)(C(F)(F)F)C(=O)N2 (stereo unspecified) -5.6%
COc1cccc(C(=S)N2CCCC2)c1OC 0.47%
O=C1C2CCCN2C(=O)N1CCCN1CCN(c2ccc([N+](=O)[O-])cc2)CC1 (stereo unspecified) -0.31%
O=C1C2CCCN2C(=O)N1CCCCN1CCN(c2ccc(F)cc2)CC1 (stereo unspecified) -0.87%
COc1cccc(-n2nc(C(N)=O)c(O)cc2=O)c1 -7.89%
O=C(O)CCC(=O)NNc1ncnc2ccccc12 -0.06%
CC(=O)NNc1ncnc2ccccc12 16%
Cc1cc(N/N=C/c2ccncc2)nc2ccccc12 8.69%
COC(=O)CC1SC(=O)NC1=Nc1ccc(C)cc1 (stereo unspecified) 19.1%
CCCCn1c(N)c(N(CCOC)C(=O)c2ccc(OCc3c(C)noc3C)cc2)c(=O)[nH]c1=O 5.41%
O=C(CSc1ncnc2sccc12)Nc1ccccc1 -6.5%
O=C(CSc1ncnc2sccc12)Nc1ccccc1F -5.44%
Cc1ccc2c(c1)C(c1ccccc1)CC(=O)O2 (stereo unspecified) -9.94%
Nn1c(SCC(=O)Nc2ccc3c(c2)OCO3)nnc1C(F)(F)F 1.55%
Cn1c(SCCC#N)nnc1-c1ccc(F)cc1 11.1%
O=C(O)CSc1nnc(-c2ccncc2)n1C1CCCCC1 -0.35%
C/C(=C\C(=O)c1ccc(C)cc1)Nc1ccc(N2CCOCC2)cc1 11.1%
COc1ccc2nc(C)cc(Nc3ccccc3OC)c2c1 -8.19%
Cc1cccc(S(=O)(=O)c2c(C)cc(C)nc2Cl)c1 -4.17%
COc1ccc(CN2CCN(c3nc4ccccc4s3)CC2)cc1 -11.5%
Cc1ccc(CN(Cc2ccccc2)C(=S)Nc2ccccc2C)o1 13.2%
CN(C)/C=C1/Sc2ccccc2C1=O -7.14%
CC(=O)N(C)/C=C1\Sc2ccccc2C1=O 1.33%
CCOC(=O)C(CC(=O)O)N1CCCCC1 (stereo unspecified) -2.07%
Cc1ccc(C(=O)Nc2ccc(F)cc2)o1 -0.54%
Cc1ccc(C(=O)Nc2ccc(CC(=O)O)cc2)o1 1.07%
CCOC(=O)c1ccc(N/C=C/C(=O)C(C)(C)C)cc1 5.83%
COc1ccc(N/C=C/C(=O)C(C)(C)C)cc1 -3.89%
CCN(CC(=O)Nc1c(F)cccc1F)C(=O)C1CC(=O)N(CCc2ccccc2)C1 (stereo unspecified) 5.22%
CN(CCC#N)C(=O)CC1(Cc2ccccc2)CCOC(C)(C)C1 (stereo unspecified) -1.26%
Cc1cccc(Nc2c([N+](=O)[O-])ccc3nonc23)c1C -5.88%
Cc1cc(C)cc(NC2=NCC(=O)N2Cc2ccccc2)c1 2.08%
CCOCCCNC(=O)Cn1cnc2c(cnn2-c2ccc(F)cc2)c1=O -2.53%
Cc1ccccc1N(C=O)c1ccccc1C -8.26%
COc1cccc(OCCNS(=O)(=O)c2cccc([N+](=O)[O-])c2)c1 -4.86%
Oc1c(CN2CCOCC2)cc(COCc2ccccc2)c2cccnc12 29.4%
O=[N+]([O-])c1ccc(O)c2cccnc12 -6.29%
CCOc1cccc(CN2CCN(c3cccc(C(F)(F)F)c3)CC2)c1O 28.2%
Oc1c(Cl)cc(CN2CCCCC2)c2cccnc12 10.4%
O=[N+]([O-])c1cc(Cl)c2cccnc2c1O -6.11%
O=[N+]([O-])c1cc(F)c2cccnc2c1O 18.9%
O=[N+]([O-])c1cc(CN2CCN(c3ccccc3)CC2)c(O)c2ncccc12 12.7%
Cc1ccc([N+](=O)[O-])c2cccnc12 1.02%
CCOC(=O)c1cc(-c2cccs2)[nH]n1 3.68%
O=C1C(c2ccccc2)c2ccccc2N1Cc1ccccc1 (stereo unspecified) -2.08%
CCOc1ccc(OCCn2ccnc2)cc1 -0.21%
Cc1nc2ccc(NS(=O)(=O)c3cccc([N+](=O)[O-])c3)cc2s1 -2.07%
COCCNC(=O)Nc1ccc2nc(C)sc2c1 3.2%
COCCNC(=O)Nc1ccc2nc(-c3cccs3)c(-c3cccs3)nc2c1 13.9%
O=C(Nc1ccc2nc(-c3cccs3)c(-c3cccs3)nc2c1)NC1CC1 -3.31%
O=C(Nc1ccc(N2CCOCC2)cc1)Nc1ccc2nc(-c3ccco3)c(-c3ccco3)nc2c1 16%
O=C(Nc1ccc2nsnc2c1)NC1CCCCC1 -12.3%
Cc1nc2ccc(NC(=O)NCCCO)cc2s1 -2.1%
OCCCNC(=S)Nc1ccc2nc(-c3ccccn3)c(-c3ccccn3)nc2c1 16.7%
O=C(NCCO)Nc1ccc2nsnc2c1 13.2%
COc1cc2[nH]c(=O)c(C(=O)NCc3ccc(C)cc3)c(O)c2cc1OC -8.1%
O=C1NC[C@H](c2ccccc2)N(CCc2cc(C(F)(F)F)cc(C(F)(F)F)c2)C1=O -3.13%
COC(=O)c1sc2nc(C)c([N+](=O)[O-])c(C)c2c1N 6.2%
CC(C)c1nnc(NC(=O)CC(=O)Nc2ccccc2C(=O)O)s1 15.4%
CCOC(=O)c1c(NC(=O)COC(=O)CCOc2ccc(OCC)cc2)sc(C(=O)N(C)C)c1C -2.2%
Cc1nc(CC(=O)Nc2nccs2)cs1 -1.06%
COC(=O)C1=C(C(=O)OC)[C@@H]2Nc3ccccc3[C@@]23C[C@@H](C(=O)OC)N=C3N1 0.57%
CN(CC(=O)Nc1ccccc1N1CCOCC1)S(=O)(=O)c1ccc(F)cc1 4.33%
